Source: PubChem BioAssay (EPA / NIEHS)
The source made the active and inactive calls. Rule for the calls: active = hit-call score of the fitted dose curve at least 0.9, where 1 is the maximum; inactive = score below 0.9.

Each molecule was assayed on TIMP metallopeptidase inhibitor 2 (TIMP2), TIMP2 (gene 7077) (assay: BSK_KF3CT_TIMP2: BioMAP Diversity Plus: KF3CT Assay for TIMP metallopeptidase inhibitor 2 (TIMP2) Biomarker Activity (AID 2283071)). Settings: primary human keratinocytes with fibroblasts; actives raise or lower the signal.
Method in brief: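 TIMP-2 measured by ELISA at 24 h in human keratinocyte/fibroblast primary co-cultures exposed to chemicals. Both increases and decreases were fitted against DMSO. Parallel cultures were stained with SRB for total protein as an overt-cytotoxicity check.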
`On1ccccc1=S` was tested, and the AC50 was 11.6 µM (active). In the case of `O=c1[nH]c2ccc(S(=O)CCN3CCC(Cc4ccc(F)cc4)CC3)cc2o1` (stereo not given), the outcome is reported as “inactive”. For `O=C(NS(=O)(=O)/C=C/c1ccccc1)c1ccc(F)cc1Cl`, the AC50 was 20 µM (active). With `COc1ccc(-n2nc(C(F)F)cc2-c2ccc(S(C)=O)cc2)cc1` (stereo not given) the outcome was “inactive”. `CCCN(C1CCN(C(=O)C2CCNCC2)CC1)[C@@H]1CCc2ccc(OC)cc2C1` was tested, and the outcome was “inactive”. With `O=C1CCCCCN1` the outcome was “inactive”. `Nc1cccc(N)c1` was tested, and the outcome was “inactive”. `Fc1ccccc1[C@@H](F)COC1CCC(Nc2ncnc3[nH]ncc23)CC1` (stereo not given in full) was tested, and the outcome was “inactive”. `CCn1nc(Cc2ccccc2)cc1C1CCN(C[C@H]2C[C@H](N(C)[C@@H](C(=O)O)C(C)C)C[C@@H]2c2cccc(F)c2)CC1` was tested, and the outcome was “inactive”. `C=CC(=C)CCC=C(C)C` was tested, and the outcome was “inactive”. With `CC(C)(O)c1coc(S(=O)(=O)NC(=O)Nc2c3c(cc4c2CCC4)CCC3)c1` the outcome was “inactive”. In the case of `CC(=O)OCCC(C)C`, the outcome is reported as “inactive”. In the case of `O=C1OC(=O)C2C3C=CC(C3)C12` (stereo not given), the outcome is reported as “inactive”. `O=C(O)c1cccc(Oc2ccccc2)c1` was tested, and the outcome was “inactive”. For `CCCCCCCCCCCCCCCO`, the outcome was “inactive”. With `O=C(CCCCCCCCc1cccnc1)N1CCC(C=C(c2ccccc2)c2ccccc2)CC1` the AC50 was 10.8 µM (active). In the case of `COC(=O)c1ccccc1O`, the outcome is reported as “inactive”. For `CCC(C)(C)C(=O)O[C@H]1C[C@@H](C)C=C2C=C[C@H](C)[C@H](CC[C@@H]3C[C@@H](O)CC(=O)O3)[C@H]21`, the AC50 was 30.8 µM (active). `O=c1n(CC2CO2)c(=O)n(CC2CO2)c(=O)n1CC1CO1` (stereo not given) was tested, and the outcome was “inactive”. With `O=C(O)c1cccc(N(Cc2cccnc2)c2ccc(OC(F)F)c(OC(F)F)c2)c1` the outcome was “inactive”. With `C1=CCCC=CCCC=CCC1` the outcome was “inactive”. In the case of `O=C(O)c1cc(N=Nc2ccc(S(=O)(=O)Nc3ccccn3)cc2)ccc1O`, the outcome is reported as “inactive”. For `CCOc1cccc(-n2cc(C(=O)N3CCN(c4cc(C(=O)O)c5ccccc5c4)CC3)nc2-c2ccc(C)cc2)c1`, the AC50 was 14.7 µM (active). In the case of `CC(C)CCO`, the outcome is reported as “inactive”. In the case of `CC(=O)OC[C@H]1O[C@@](COC(C)=O)(O[C@H]2O[C@H](COC(C)=O)[C@@H](OC(C)=O)[C@H](OC(C)=O)[C@H]2OC(C)=O)[C@@H](OC(C)=O)[C@@H]1OC(C)=O`, the outcome is reported as “inactive”. In the case of `NC(=O)NO`, the outcome is reported as “inactive”. `COc1ccc(/C=C/S(=O)(=O)NC(=O)c2ccc(C)cc2Cl)cc1` was tested, and the outcome was “inactive”. With `Nc1ccc(Nc2ccccc2)cc1` the outcome was “inactive”. For `CN(C)c1ccc(Cc2ccc(N(C)C)cc2)cc1`, the outcome was “inactive”. `Cc1ccc(C)c(O)c1` was tested, and the outcome was “inactive”.

Each molecule was assayed on Transforming growth factor beta 1 (TGFb1), TGFB1 (gene 7040) (assay: BSK_KF3CT_TGFb1: BioMAP Diversity Plus: KF3CT Assay for Transforming growth factor beta 1 (TGFb1) Biomarker Activity (AID 2283072)). Settings: primary human keratinocytes with fibroblasts; actives raise or lower the signal.
Method in brief: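 ELISA quantifies TGF-b1 at 24 h post-dose in a primary human skin co-culture of keratinocytes and fibroblasts, with gain or loss judged against DMSO. Parallel SRB total-protein staining flags overt cytotoxicity.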
In the case of `On1ccccc1=S`, the AC50 is reported as 9.8 µM (active). `O=c1[nH]c2ccc(S(=O)CCN3CCC(Cc4ccc(F)cc4)CC3)cc2o1` (stereo not given) was tested, and the outcome was “inactive”. For `O=C(NS(=O)(=O)/C=C/c1ccccc1)c1ccc(F)cc1Cl`, the outcome was “inactive”. `COc1ccc(-n2nc(C(F)F)cc2-c2ccc(S(C)=O)cc2)cc1` (stereo not given) was tested, and the outcome was “inactive”. In the case of `CCCN(C1CCN(C(=O)C2CCNCC2)CC1)[C@@H]1CCc2ccc(OC)cc2C1`, the outcome is reported as “inactive”. With `O=C1CCCCCN1` the outcome was “inactive”. For `Nc1cccc(N)c1`, the outcome was “inactive”. In the case of `Fc1ccccc1[C@@H](F)COC1CCC(Nc2ncnc3[nH]ncc23)CC1` (stereo not given in full), the outcome is reported as “inactive”. In the case of `CCn1nc(Cc2ccccc2)cc1C1CCN(C[C@H]2C[C@H](N(C)[C@@H](C(=O)O)C(C)C)C[C@@H]2c2cccc(F)c2)CC1`, the outcome is reported as “inactive”. `C=CC(=C)CCC=C(C)C` was tested, and the outcome was “inactive”. `CC(C)(O)c1coc(S(=O)(=O)NC(=O)Nc2c3c(cc4c2CCC4)CCC3)c1` was tested, and the outcome was “inactive”. `CC(=O)OCCC(C)C` was tested, and the outcome was “inactive”. `O=C1OC(=O)C2C3C=CC(C3)C12` (stereo not given) was tested, and the outcome was “inactive”. With `O=C(O)c1cccc(Oc2ccccc2)c1` the outcome was “inactive”. With `CCCCCCCCCCCCCCCO` the outcome was “inactive”. With `O=C(CCCCCCCCc1cccnc1)N1CCC(C=C(c2ccccc2)c2ccccc2)CC1` the AC50 was 10.1 µM (active). `COC(=O)c1ccccc1O` was tested, and the outcome was “inactive”. In the case of `CCC(C)(C)C(=O)O[C@H]1C[C@@H](C)C=C2C=C[C@H](C)[C@H](CC[C@@H]3C[C@@H](O)CC(=O)O3)[C@H]21`, the AC50 is reported as 31.4 µM (active). `O=c1n(CC2CO2)c(=O)n(CC2CO2)c(=O)n1CC1CO1` (stereo not given) was tested, and the outcome was “inactive”. For `O=C(O)c1cccc(N(Cc2cccnc2)c2ccc(OC(F)F)c(OC(F)F)c2)c1`, the outcome was “inactive”. For `C1=CCCC=CCCC=CCC1`, the outcome was “inactive”. In the case of `O=C(O)c1cc(N=Nc2ccc(S(=O)(=O)Nc3ccccn3)cc2)ccc1O`, the outcome is reported as “inactive”. With `CCOc1cccc(-n2cc(C(=O)N3CCN(c4cc(C(=O)O)c5ccccc5c4)CC3)nc2-c2ccc(C)cc2)c1` the AC50 was 14.4 µM (active). `CC(C)CCO` was tested, and the outcome was “inactive”. With `CC(=O)OC[C@H]1O[C@@](COC(C)=O)(O[C@H]2O[C@H](COC(C)=O)[C@@H](OC(C)=O)[C@H](OC(C)=O)[C@H]2OC(C)=O)[C@@H](OC(C)=O)[C@@H]1OC(C)=O` the outcome was “inactive”. For `NC(=O)NO`, the outcome was “inactive”. In the case of `COc1ccc(/C=C/S(=O)(=O)NC(=O)c2ccc(C)cc2Cl)cc1`, the outcome is reported as “inactive”. With `Nc1ccc(Nc2ccccc2)cc1` the outcome was “inactive”. For `CN(C)c1ccc(Cc2ccc(N(C)C)cc2)cc1`, the outcome was “inactive”. For `Cc1ccc(C)c(O)c1`, the outcome was “inactive”.
